# Measured values reported in PubChem BioAssay (NCI).
# Compounds without any hit were thinned out: in the full panel of roughly 79,000, 15% have a hit. Values without a mark were called inactive. The source made the active and inactive calls. Cut-off read from the data, not from the text of the source: active = growth inhibition above about 70%; inactive = the rest.
# Tests used:
# [1] = NCI Yeast Anticancer Drug Screen. Data for the rad52 strain (AID 147);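 note: 0% = growth of vehicle-treated control cultures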; conditions: S. cerevisiae rad52 mutant growth inhibition, stronger effect = higher value
# Method in brief: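 Genetically altered yeast (DNA damage repair defect) treated with compound; inhibition calculated relative to vehicle.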
# [2] = NCI Yeast Anticancer Drug Screen. Data for the wt1 strain (AID 149);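 note: 0% = growth of vehicle-treated wt1 cultures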; conditions: S. cerevisiae wt1 strain (SPY 50644) growth inhibition, stronger effect = higher value
# Method in brief: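 Yeast wt1 strain exposed to compounds; growth inhibition measured relative to vehicle-treated controls.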
# [3] = NCI Yeast Anticancer Drug Screen. Data for the rad50EPP+ strain (AID 151);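 note: 0% = growth of vehicle-treated control cultures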; conditions: S. cerevisiae rad50 mutant strain, stronger effect = higher value
# Method in brief: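 Strain rad50EPP+; compound exposure; % growth inhibition vs vehicle.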
# [4] = NCI Yeast Anticancer Drug Screen. Data for the mgt1 strain (AID 153); conditions: S. cerevisiae mgt1 mutant growth inhibition, stronger effect = higher value
# Method in brief: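 Read-out: yeast growth inhibition vs vehicle control. Strain mgt1, drawn from a panel altered in DNA damage repair or cell cycle control.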
# [5] = NCI Yeast Anticancer Drug Screen. Data for the rad50 strain (AID 155);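 note: 0% = growth of vehicle-only cultures of the same strain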; conditions: S. cerevisiae rad50 strain growth inhibition, stronger effect = higher value
# Method in brief: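 Yeast carrying a defined DNA repair defect were exposed to test compounds, and growth was compared with vehicle-treated controls to give percent inhibition.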
# [6] = NCI Yeast Anticancer Drug Screen. Data for the mec2-1 strain (AID 157); conditions: S. cerevisiae mec2-1 strain, stronger effect = higher value
# Method in brief: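 Cells of the genetically defined mec2-1 yeast strain are incubated with test compound. Inhibition of growth is calculated against vehicle-treated controls.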
# [7] = NCI Yeast Anticancer Drug Screen. Data for the sgs1 mgt1 strain (AID 161);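 note: 0% = growth of cultures given vehicle only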; conditions: S. cerevisiae sgs1 mgt1 strain, stronger effect = higher value
# Method in brief: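 Read-out: growth inhibition vs vehicle controls. Cells: mutant yeast strain deficient in DNA damage repair.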
# [8] = NCI Yeast Anticancer Drug Screen. Data for the CLN2oe strain (AID 163);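 note: 0% = growth of vehicle-only control cultures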; conditions: S. cerevisiae CLN2oe strain, stronger effect = higher value
# Method in brief: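 Strain altered in cell-cycle control, incubated with compound; growth compared to solvent-treated controls.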
# [9] = NCI Yeast Anticancer Drug Screen. Data for the cln2 rad14 strain (AID 165);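 note: 0% = growth equal to vehicle treated cultures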; conditions: S. cerevisiae cln2 rad14 strain, stronger effect = higher value
# Method in brief: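 The screen exposed genetically defined yeast (cln2 rad14) to test compounds and scored growth inhibition relative to vehicle-treated controls.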
# [10] = NCI Yeast Anticancer Drug Screen. Data for the bub3 strain (AID 167); conditions: S. cerevisiae bub3 mutant strain, stronger effect = higher value
# Method in brief: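 Compounds were applied to a genetically altered yeast strain carrying a cell-cycle control defect. Growth inhibition was scored against vehicle-treated controls.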
# [11] = NCI Yeast Anticancer Drug Screen. Data for the wt2 strain (AID 169);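 note: 0% = growth of vehicle-treated yeast cultures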; conditions: S. cerevisiae wt2 strain growth inhibition, stronger effect = higher value
# Method in brief: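 Steps: yeast strain treated with compound; growth recorded; inhibition calculated relative to cultures given vehicle alone.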
# [12] = NCI Yeast Anticancer Drug Screen. Data for the mlh1 strain (AID 171);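 note: 0% = growth of vehicle-treated control cultures of the same strain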; conditions: S. cerevisiae mlh1 strain growth inhibition, stronger effect = higher value
# Method in brief: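 Yeast screen: mutant strain plus compound, growth scored against vehicle control wells.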
# [13] = NCI Yeast Anticancer Drug Screen. Data for the mlh1 rad18 strain (AID 175); conditions: S. cerevisiae mlh1 rad18 strain growth inhibition, stronger effect = higher value
# Method in brief: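 Compound-treated yeast growth, normalised to vehicle controls. Strain bears defined DNA repair mutations.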
# [14] = NCI Yeast Anticancer Drug Screen. Data for the rad18 strain (AID 177); conditions: S. cerevisiae rad18 mutant growth inhibition, stronger effect = higher value
# Method in brief: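 Inhibition values reflect reduced yeast growth compared with vehicle-treated controls, using a strain engineered with a DNA damage repair defect.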
# [15] = at 5.0 µM (retest, dose inferred, filed as 0.5)
# [16] = at 50.0 µM (retest, dose inferred, filed as 5.0)
compound,measurement,setting,value
Cc1ccc(NC(=O)/C(Cl)=C(\Cl)C(=O)O)cc1C,growth inhibition,[1]; at 1.2 µM,2%
same,growth inhibition,[1]; at 3.7 µM,7%
same,growth inhibition,[1]; at 11.0 µM,42%
same,growth inhibition,[1]; at 33.0 µM,99% (active)
same,growth inhibition,[1]; at 100.0 µM,99% (active)
same,growth inhibition,[2]; at 1.2 µM,-2%
same,growth inhibition,[2]; at 3.7 µM,-3%
same,growth inhibition,[2]; at 11.0 µM,2%
same,growth inhibition,[2]; at 33.0 µM,88% (active)
same,growth inhibition,[2]; at 100.0 µM,98% (active)
same,growth inhibition,[3]; at 1.2 µM,6%
same,growth inhibition,[3]; at 3.7 µM,16%
same,growth inhibition,[3]; at 11.0 µM,77% (active)
same,growth inhibition,[3]; at 33.0 µM,99% (active)
same,growth inhibition,[3]; at 100.0 µM,99% (active)
same,growth inhibition,[4]; at 1.2 µM,4%
same,growth inhibition,[4]; at 3.7 µM,7%
same,growth inhibition,[4]; at 11.0 µM,22%
same,growth inhibition,[4]; at 33.0 µM,99% (active)
same,growth inhibition,[4]; at 100.0 µM,99% (active)
same,growth inhibition,[5]; at 1.2 µM,2%
same,growth inhibition,[5]; at 3.7 µM,7%
same,growth inhibition,[5]; [15],13%
same,growth inhibition,[5]; at 11.0 µM,38%
same,growth inhibition,[5]; at 33.0 µM,99% (active)
same,growth inhibition,[5]; [16],99% (active)
same,growth inhibition,[5]; at 50.0 µM,99.2% (active)
same,growth inhibition,[5]; at 100.0 µM,98% (active)
same,growth inhibition,[6]; at 1.2 µM,6%
same,growth inhibition,[6]; at 3.7 µM,10%
same,growth inhibition,[6]; [15],15%
same,growth inhibition,[6]; at 11.0 µM,24%
same,growth inhibition,[6]; at 33.0 µM,99% (active)
same,growth inhibition,[6]; [16],100% (active)
same,growth inhibition,[6]; at 50.0 µM,99.5% (active)
same,growth inhibition,[6]; at 100.0 µM,99% (active)
same,growth inhibition,[7]; [15],21%
same,growth inhibition,[7]; [16],100% (active)
same,growth inhibition,[7]; at 50.0 µM,99.5% (active)
same,growth inhibition,[8]; at 1.2 µM,3%
same,growth inhibition,[8]; at 3.7 µM,4%
same,growth inhibition,[8]; at 11.0 µM,13%
same,growth inhibition,[8]; at 33.0 µM,96% (active)
same,growth inhibition,[8]; at 100.0 µM,99% (active)
same,growth inhibition,[9]; [15],8%
same,growth inhibition,[9]; [16],99% (active)
same,growth inhibition,[9]; at 50.0 µM,72% (active)
same,growth inhibition,[10]; at 1.2 µM,7%
same,growth inhibition,[10]; at 3.7 µM,5%
same,growth inhibition,[10]; [15],21%
same,growth inhibition,[10]; at 11.0 µM,20%
same,growth inhibition,[10]; at 33.0 µM,99% (active)
same,growth inhibition,[10]; [16],99% (active)
same,growth inhibition,[10]; at 50.0 µM,99.5% (active)
same,growth inhibition,[10]; at 100.0 µM,99% (active)
same,growth inhibition,[11]; at 1.2 µM,0%
same,growth inhibition,[11]; at 3.7 µM,2%
same,growth inhibition,[11]; at 11.0 µM,11%
same,growth inhibition,[11]; at 33.0 µM,97% (active)
same,growth inhibition,[11]; at 100.0 µM,99% (active)
same,growth inhibition,[12]; at 1.2 µM,1%
same,growth inhibition,[12]; at 3.7 µM,4%
same,growth inhibition,[12]; at 11.0 µM,12%
same,growth inhibition,[12]; at 33.0 µM,96% (active)
same,growth inhibition,[12]; at 100.0 µM,99% (active)
same,growth inhibition,[13]; [15],16%
same,growth inhibition,[13]; [16],99% (active)
same,growth inhibition,[13]; at 50.0 µM,99.3% (active)
same,growth inhibition,[14]; at 1.2 µM,0%
same,growth inhibition,[14]; at 3.7 µM,3%
same,growth inhibition,[14]; at 11.0 µM,24%
same,growth inhibition,[14]; at 33.0 µM,99% (active)
same,growth inhibition,[14]; at 100.0 µM,99% (active)
